These results are taken from PMC4336329 (PLoS ONE, 2015).

The structures appear in SMILES notation. The whole screen tested about 310,000 compounds, of which about 14,000 (4.5%) showed an effect of 50% or more. The effect is printed as a negative number. The list comes from a sample in which strong results are over-represented; it also holds similar structures and randomly drawn compounds.
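Further: peak tail current of the secondary pulse compared with the same well before compound.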

The target of this test is human ether-à-go-go-related gene (hERG) potassium channel (human, UniProt Q12809). In words: primary screen, population patch clamp on CHO cells stably expressing hERG; higher = less effect of the substance.
Chain of human ether-à-go-go-related gene (hERG) potassium channel (Q12809 whole entry, looked up): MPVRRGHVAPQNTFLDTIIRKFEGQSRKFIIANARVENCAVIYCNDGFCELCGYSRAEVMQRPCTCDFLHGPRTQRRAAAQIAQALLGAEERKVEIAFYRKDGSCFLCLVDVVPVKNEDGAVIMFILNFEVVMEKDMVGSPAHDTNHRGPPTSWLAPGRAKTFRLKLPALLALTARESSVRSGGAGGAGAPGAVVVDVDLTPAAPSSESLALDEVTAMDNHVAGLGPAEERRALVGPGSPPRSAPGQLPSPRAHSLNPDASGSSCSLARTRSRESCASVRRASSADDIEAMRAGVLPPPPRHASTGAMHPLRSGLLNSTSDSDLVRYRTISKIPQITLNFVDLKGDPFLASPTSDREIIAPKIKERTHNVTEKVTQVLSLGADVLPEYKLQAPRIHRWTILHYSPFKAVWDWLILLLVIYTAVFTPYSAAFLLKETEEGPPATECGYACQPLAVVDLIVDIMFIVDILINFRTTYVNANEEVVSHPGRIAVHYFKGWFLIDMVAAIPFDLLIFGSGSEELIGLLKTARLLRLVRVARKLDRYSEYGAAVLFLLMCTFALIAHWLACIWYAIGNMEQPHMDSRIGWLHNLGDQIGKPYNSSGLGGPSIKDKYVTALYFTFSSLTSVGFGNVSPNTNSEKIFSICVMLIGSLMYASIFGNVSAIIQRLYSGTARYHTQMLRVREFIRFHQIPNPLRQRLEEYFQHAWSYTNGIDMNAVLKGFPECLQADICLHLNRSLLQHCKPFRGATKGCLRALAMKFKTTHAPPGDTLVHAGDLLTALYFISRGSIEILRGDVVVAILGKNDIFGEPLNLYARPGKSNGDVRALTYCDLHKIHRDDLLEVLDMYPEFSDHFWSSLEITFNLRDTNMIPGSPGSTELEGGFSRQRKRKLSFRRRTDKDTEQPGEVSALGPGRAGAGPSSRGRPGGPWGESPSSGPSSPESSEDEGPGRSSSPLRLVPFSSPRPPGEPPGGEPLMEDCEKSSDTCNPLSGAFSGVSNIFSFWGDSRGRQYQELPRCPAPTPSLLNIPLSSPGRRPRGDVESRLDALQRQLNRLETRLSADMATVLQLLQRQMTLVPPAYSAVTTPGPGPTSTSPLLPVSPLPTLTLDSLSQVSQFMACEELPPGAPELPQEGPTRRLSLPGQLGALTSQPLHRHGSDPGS
With `CN(C)CCCN1C(=O)c2cccc3c(Br)ccc(c23)C1=O`, the “hERG current change (%, negative = inhibition) at 10uM” value was -66.4%. As for `CCN(CC)C(=O)C(=O)N/N=C/c1ccc(F)cc1`, the “hERG current change (%, negative = inhibition) at 10uM” value is given as 18.7%. With `CN1CCN(C(=O)C2=C[C@H](c3ccc(C(F)(F)F)cc3)C[C@H](OCc3ccc(CO)cc3)O2)CC1` the figure was -40.4%; with `CN1CCN(c2ccc(S(=O)(=O)N3CCCCC3)cc2[N+](=O)[O-])CC1`, -48%. Take `CN=C(NC(=O)Nc1c(C)cccc1C)NC(=O)Nc1c(C)cccc1C`: the “hERG current change (%, negative = inhibition) at 10uM” value is on record as 3.97%. As for `CN(C)CCNc1nc2c(c(=O)[nH]c(=O)n2C)n1CCOc1ccccc1`, the “hERG current change (%, negative = inhibition) at 10uM” value was -5.88%.

In the case of `Cc1ccccc1NC1=NS(=O)(=O)c2ccccc21`, the “hERG current change (%, negative = inhibition) at 10uM” value is 4.25%.

With `CCOC(=O)C1CCN(S(=O)(=O)c2cccc(-c3cn4cc(C)ccc4n3)c2)CC1`, the “hERG current change (%, negative = inhibition) at 10uM” value is on record as -3.7%. The value for `Fc1ccc(C2CC(c3ccc(F)cc3)n3ncnc3N2)cc1` (stereo not shown) was -60%. With `O=C(COC(=O)c1ccccc1NC(=O)c1ccco1)NC1CC1`, the “hERG current change (%, negative = inhibition) at 10uM” value was -19%. As for `CCOC(=O)c1c(NC(=S)Nc2ccc(OC)cc2)sc2c1CCC2`, the “hERG current change (%, negative = inhibition) at 10uM” value is 14%. Consider `CCn1cc(CN2CCN(Cc3ccc(OC)c(C)c3C)C(CCO)C2)c(C)n1` (stereo not shown), for which the “hERG current change (%, negative = inhibition) at 10uM” value is -23.1%.

Turning to `O=C(CSc1ccc2nnc(-c3ccccc3)n2n1)N1CCCCC1`, the “hERG current change (%, negative = inhibition) at 10uM” value is given as -59.7%. On to `Cn1c2ccccc2c(=O)c2c(=O)n(C3CCCCC3)c(-c3ccco3)nc21`, for which the “hERG current change (%, negative = inhibition) at 10uM” value is recorded as -53.9%. For `Cc1cc(SCC(=O)OCC(=O)N(C)C2CCS(=O)(=O)C2)c(C)cc1Br` (stereo not shown), the “hERG current change (%, negative = inhibition) at 10uM” value is reported as -73.1%. As for `C/C(CC(=O)NC(C)C)=N\NC(=O)C(c1ccccc1)c1ccccc1`, the “hERG current change (%, negative = inhibition) at 10uM” value is recorded as 9.95%. Take `CCOC(=O)C(C)Sc1nnc(Cc2cc(=O)[nH]c(=O)[nH]2)n1-c1ccc(Cl)cc1` (stereo not shown): the “hERG current change (%, negative = inhibition) at 10uM” value is 2.15%. With `Cc1cc(/C=C2\C(=O)NC(=O)N(Cc3ccccc3Cl)C2=O)c(C)n1-c1ccc(C(=O)O)cc1` the figure was 46%; with `O=C(NNC(=O)c1cc(-c2ccco2)nc2ccccc12)c1ccccc1`, -3.05%; with `COc1ccc(C(=O)NC2CC2)cc1OC1CCN(Cc2ccccc2O)CC1`, -102%. Take `CCn1c(COc2cccc(C)c2)nnc1SCC(=O)Nc1cccc(C(=O)O)c1`: the “hERG current change (%, negative = inhibition) at 10uM” value was 9.41%. The value for `CCN(CC)CC(=O)n1c2c(c3ccccc31)CCCC2` was -34.2%; that for `CCCN(CC(=O)Nc1ccccc1C)C(=O)CSc1ccccc1C` was 7.42%.

As for `O=C(NCC1CCCO1)c1cc(-c2ccncc2)nc2ccc(S(=O)(=O)N3CCOCC3)cc12` (stereo not shown), the “hERG current change (%, negative = inhibition) at 10uM” value is -24.5%. With `COc1ccc(-n2c(SCC(=O)N3CCN(c4ccccc4)CC3)nc3c(c2=O)SCC3)cc1` the figure was -70%; with `Cc1ccc2sc(N3CCN(C(=O)c4ccc([N+](=O)[O-])o4)CC3)nc2c1C`, 3.89%; with `CC(=O)c1sc2nc(=O)c(C)nn2c1C`, -0.703%. In the case of `O=c1[nH]c2ccccc2nc1C(Cl)c1ccccc1` (stereo not shown), the “hERG current change (%, negative = inhibition) at 10uM” value was determined as 2.52%.

For the compound `Cc1ccc(C(=O)NCCN2C3=NC[C@@H](Cc4ccccc4)N3C[C@H]2Cc2ccc(O)cc2)cc1Br`, the “hERG current change (%, negative = inhibition) at 10uM” value is given as -71.1%.

As to `N#Cc1ccccc1NC(=O)CN1CCN(Cc2ccccc2)CC1`, the “hERG current change (%, negative = inhibition) at 10uM” value is listed as -60.1%. On to `COC(=O)c1ccc(C[n+]2ccccc2)cc1.[Br-]`, for which the “hERG current change (%, negative = inhibition) at 10uM” value is given as 17.3%. The value for `Cc1ccsc1C1NC(=O)c2ccccc2N1` (stereo not shown) was 5.58%; that for `Cc1ccc(CN2CCN(Cc3cc4ccccc4o3)CC2CCO)cc1` (stereo not shown) was -43.1%.

Regarding `O=C(Nc1ccc(CN2CCOCC2)cc1)c1ccc(-c2cccc(Cl)c2)o1`, the “hERG current change (%, negative = inhibition) at 10uM” value is -52.8%.

As for `CCOc1cc(CNC2CCCC2)ccc1OCc1ccccc1Cl.Cl`, the “hERG current change (%, negative = inhibition) at 10uM” value is -50.6%. For the compound `Cc1ccc(-c2ccc(=O)n(CCC(=O)N3CCN(c4ccccc4)CC3)n2)cc1`, the “hERG current change (%, negative = inhibition) at 10uM” value was determined as -49.1%. In the case of `Cl.OCCN1CCN(CC(O)COc2ccc(Cl)cc2)CC1` (stereo not shown), the “hERG current change (%, negative = inhibition) at 10uM” value is -20.6%. `CCN(CC)S(=O)(=O)c1cccc(-c2nnc(SCC(=O)NC3CCCC3)n2N)c1`: the “hERG current change (%, negative = inhibition) at 10uM” value was 19%. In the case of `CCOc1ccccc1NC(=O)CN1CCC(C(=O)c2ccc(F)cc2)CC1`, the “hERG current change (%, negative = inhibition) at 10uM” value turned out to be -20.9%.

As for `CC(NC(=O)c1ccc(CS(C)(=O)=O)cc1)c1ccc(-n2ccnc2)cc1` (stereo not shown), the “hERG current change (%, negative = inhibition) at 10uM” value was -1.32%. With `OC(COc1ccccc1)Cn1cc(Br)cn1` (stereo not shown) the figure was 0.0411%; with `COCC(=O)Nc1cc(C(=O)Nc2ccccc2C)ccc1Cl`, -3.92%. The value for `CN(C)c1ccc(CNCC2CCCO2)cc1.Cl` (stereo not shown) was 10.5%; that for `Oc1cccc(C=NCc2ccccc2)c1` was 8.22%; that for `CCOc1ccc(OCc2ccc(C(=O)N3CCc4ccccc4C3)o2)cc1` was -10.4%. As for `O=C(c1ccccc1S(=O)(=O)NCc1ccccc1)N1CCCC1`, the “hERG current change (%, negative = inhibition) at 10uM” value is -4.43%.
